Test results as given in PubChem BioAssay AID2202241 (National Center for Advancing Translational Sciences (NCATS), 2025).
Active and inactive are the calls of the source. How the calls were made is not given here. Square brackets hold non-standard residues; d marks the D form. Peptide text beside a SMILES is read from it. Dolaproine = CO[C@@H]([C@@H]1CCCN1)[C@@H](C)C(=O)O; Dil = CC[C@H](C)[C@H](NC)[C@@H](CC(=O)O)OC; NMeV = CN[C@H](C(=O)O)C(C)C

Experiment: Identification of antibody-drug conjugate (ADC) payloads which are substrates of ATP-binding cassette drug efflux transporters: cell line panel data
Details: 99 cancer cell line panel, CellTiter-Glo viability, 48 h; hits give low values
Description: Antibody-drug conjugates (ADCs) feature an antibody recognizing a specific protein joined to a potent toxic payload. Numerous antibody-drug conjugates have received FDA approval; however, clinical resistance arises. Resistance mechanisms include decreased expression or mutation of the antibody target, impaired payload release, or increased expression of ATP-binding cassette (ABC) efflux transporters associated with multidrug resistance. We therefore sought to characterize the activity of ADC payloads across a broad set of cancer cell lines. We performed a high-throughput screen with 27 common ADC payloads against a panel of 99 cell lines to assess sensitivity to various payloads. Duocarmycin DM and PNU-159682 were exquisitely toxic across the panel of cancer cell lines of varying origins. These findings highlight the potentially broad applicability of Duocarmycin DM and PNU-159682 as ADC payloads in future ADC development.
Compounds were sourced from Levena Biopharma (San Diego, CA), Selleck Chem (Houston, TX), ChemieTek (Indianapolis, IN), or Microsource Discovery Systems (Gaylordsville, CT). Cell line sources and culture conditions were as follows: CAL-27 (ATCC: CRL-2095) and Hs 766T (ATCC: HTB-134) were grown in DMEM media +10% FBS. RKO (ATCC: CRL-2577), A-427 (ATCC: […]), BT-20 (ATCC: HTB-19), Detroit562 (ATCC: CCL-138), HARA-B (Cytion: 300465), PA-1 (ATCC: CRL-1572), TCCSUP (ATCC: […]), UM-UC-3 (ATCC: CRL-1749), and WI-38 (ATCC: CCL-75) were grown in EMEM media +10% FBS. AGS (ATCC: CRL-1739) was grown in F12K media +10% FBS. JJN-3 (DSMZ: ACC 541) was grown in IMDM media +20% FBS. 769-P (ATCC: CRL-1933), 786-O (ATCC: CRL-1932), A-375 (ATCC: CRL-1619), A-431 (ATCC: CRL-1555), A-549 (ATCC: CCL-185), A2780 (Cytion: 300491), ACHN (ATCC: CRL-1611), BT-474 (ATCC: HTB-20), BT-549 (ATCC: HTB-122), CCRF-CEM (ATCC: CCL-119), Daudi (ATCC: CCL-213), HaCaT (Cytion: 300493), HCC38 (ATCC: CRL-2314), HCC827 (ATCC: CRL-2868), HCT15 (ATCC: CCL-225), HEL 92.1.7 (ATCC: TIB-180), Hs 352.Sk (ATCC: CRL-7250), Hs578T (ATCC: HTB-126), HT-1080 (ATCC: CCL-121), HuCC-T1 (Riken Bioresource Center: RCB1960), HuP-T3 (DSMZ: ACC 259), HuP-T4 (DSMZ: ACC 223), IM-9 (ATCC: CCL-159), JJ012 (Gift: Karina Galoian (University of Miami)), JM-1 (ATCC: CRL-10423), K-562 (ATCC: CCL-243), Kasumi-3 (ATCC: CRL-2725), KMS-12-BM (DSMZ: ACC 551), LOUCY (ATCC: CRL-2629), LoVo (ATCC: CCL-229), MCF-7 (ATCC: HTB-22), MDA-MB-231 (ATCC: HTB-26), MDA-MB-436 (ATCC: HTB-130), MDA-MB-468 (ATCC: HTB-132), MIA PaCa-2 (ATCC: CRL-1420), MM1.R (ATCC: CRL-2975), MM1.S (ATCC: CRL-2974), NALM-6 (ATCC: CRL-3273), NCI-H1299 (ATCC: CRL-5803), NCI-H1355 (ATCC: CRL-5865), NCI-H1395 (ATCC: CRL-5868), NCI-H1437 (ATCC: CRL-5872), NCI-H2122 (ATCC: CRL-5985), NCI-H2170 (ATCC: CRL-5928), NCI-H226 (ATCC: CRL-5826), NCI-H23 (ATCC: CRL-5800), NCI-H322M (NIH: NCI-60), NCI-H460 (ATCC: HTB-177), NCI-H522 (ATCC: CRL-5810), NCI-H929 (ATCC: CRL-3580), NIH 3T3 (ATCC: CRL-1658), OCI-M2 (DSMZ: ACC 619), OPM-2 (DSMZ: ACCC 50), OVCAR-3 (ATCC: HTB-161), OVCAR-4 (Gift: Phil Lorenzi MD Anderson), OVCAR-8 (Gift: Phil Lorenzi MD Anderson), Panc 10.05 (ATCC: CRL-2547), PANC-1 (ATCC: CRL-1469), Pfeiffer (ATCC: CRL-2632), PL45 (ATCC: CRL-2558), PSN1 (ATCC: CRL-3211), Raji (ATCC: CCL-86), RD (Gift: Mari Yohe NCI), RPMI-8226 (ATCC: CRM-CCL-155), RS4;11 (ATCC: CRL-1873), SK-BR-3 (ATCC: HTB-30), SK-MEL-28 (ATCC: HTB-72), SMS-CTR (Gift: Mari Yohe NCI), SNU-16 (ATCC: CRL-5974), SU-DHL-8 (ATCC: CRL-2961), SU.86.86 (ATCC: CRL-1837), SW1990 (ATCC: CRL-2172), SW403 (ATCC: CCL-230), SW480 (ATCC: CCL-228), SW579 (ATCC: HTB-107), T-47D (ATCC: HTB-133), T24 (ATCC: HTB-4), and U-937 (ATCC: CRL-1593.2) were grown in RPMI +10% FBS. U266B1 (ATCC: TIB-196) were grown in RPMI +15% FBS. ME-1 (ATCC: HB-119), MOLM-13 (DSMZ: ACC 554), AMO1 (DSMZ: ACC 538), MOLP-8 (DSMZ: ACC 569), MV4-11 (ATCC: CRL-9591), PL-21 (DSMZ: ACC 536), and L-363 (DSMZ: ACC 49) were grown in RPMI +20% FBS. […]

SMILES	viability AUC
CCN[C@H]1CO[C@@H](O[C@H]2[C@H](O[C@H]3C#C/C=C\C#C[C@]4(O)CC(=O)C(NC(=O)OC)=C3/C4=C\CSSSC)O[C@H](C)[C@@H](NO[C@H]3C[C@H](O)[C@H](SC(=O)c4c(C)c(I)c(O[C@@H]5O[C@@H](C)[C@H](O)[C@@H](OC)[C@H]5O)c(OC)c4OC)[C@@H](C)O3)[C@@H]2O)C[C@@H]1OC	635 (active)
CC[C@H](C)[C@@H]([C@@H](CC(=O)N1CCC[C@H]1[C@H](OC)[C@@H](C)C(=O)N[C@@H](Cc1ccccc1)C(=O)O)OC)N(C)C(=O)[C@@H](NC(=O)[C@@H](NC)C(C)C)C(C)C (H-[NMeV]V[Dil][Dolaproine]F-OH)	938 (active)
CN(C)CCOc1ccc2[nH]c(C(=O)N3C[C@@H](CCl)c4c3cc(O)c3ccccc43)cc2c1	514 (active)
COc1cccc2c1C(=O)c1c(O)c3c(c(O)c1C2=O)C[C@@](O)(C(=O)CO)C[C@@H]3O[C@H]1C[C@H]2[C@H](O[C@@H]3[C@@H](OC)OCCN32)[C@H](C)O1	549 (active)
CC[C@H](C)[C@@H]([C@H](N)CC(=O)N1CCC[C@H]1[C@H](OC)[C@@H](C)C(=O)N[C@@H](Cc1ccccc1)c1nccs1)N(C)C(=O)[C@@H](NC(=O)[C@@H](NC)C(C)C)C(C)C	738 (active)
CCN(C(C)=O)[C@H]1CO[C@@H](O[C@H]2[C@H](O[C@H]3C#C/C=C\C#C[C@]4(O)CC(=O)C(NC(=O)OC)=C3/C4=C\CSSSC)O[C@H](C)[C@@H](NO[C@H]3C[C@H](O)[C@H](SC(=O)c4c(C)c(I)c(O[C@@H]5O[C@@H](C)[C@H](O)[C@@H](OC)[C@H]5O)c(OC)c4OC)[C@@H](C)O3)[C@@H]2O)C[C@@H]1OC	700 (active)
CC[C@H](C)[C@@H]([C@H](N)CC(=O)N1CCC[C@H]1[C@H](OC)[C@@H](C)C(=O)N[C@@H](Cc1ccccc1)c1nccs1)N(C)C(=O)[C@@H](NC(=O)[C@H](C(C)C)N(C)C)C(C)C	769 (active)
COC(=O)c1cc2c3c(cc(O)c2[nH]1)N(C(=O)c1cc2cc(OC)c(OC)c(OC)c2[nH]1)CC3CCl (stereo unspecified)	651 (active)
CC(C)(C)OC(=O)Nc1ccc2[nH]c(C(=O)N3C[C@@H](CCl)c4c3cc(O)c3ccccc43)cc2c1	645 (active)
COc1ccc(C2=CN3C(=O)c4cc(OC)c(OCCCOc5cc6c(cc5OC)C(=O)N5C=C(c7ccc(N)cc7)C[C@@H]5C=N6)cc4N=C[C@H]3C2)cc1	762 (active)
COc1cc2cc(c1Cl)N(C)C(=O)C[C@H](O)[C@]1(C)O[C@H]1[C@H](C)C1C[C@@](O)(NC(=O)O1)[C@H](OC)/C=C/C=C(\C)C2	1010 (active)
